Many of the other results were omitted from the sample, so hits are more common in it than they were.
HT1080-NT tox: qHTS for induction of synthetic lethality in tumor cells producing 2HG: qHTS for the HT-1080-NT fibrosarcoma cell line; HT-1080-NT fibrosarcoma viability, CellTiter-Glo ATP luminescence, 48 h; Potency, µM (series often up to 46.1 µM), without a hit: at the top dose activity, negative = less viability, hits mostly cytotoxic; actives 1.6% (n = 360,000); AID 686970, 2013;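 also: NT is the 2HG producing partner of a matched IDH1 knockdown line; potency is read from the fitted curve at half-maximal effect; 0% = DMSO-treated cells and -100% = media-only wells without cells; nearly all actives have a fitted effect of over 55% in size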
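750 cells/well, RPMI + 5% FBS; 2 h settle, compound pin-transfer, 48 h at 37 degrees C. CellTiter-Glo 10 min RT, luminescence. Normalized to DMSO and media-only wells.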
12-LOX inh: Primary qHTS assay for inhibitors of human arachidonate 12S-lipoxygenase (ALOX12): Round 2; Polyunsaturated fatty acid lipoxygenase ALOX12 (Homo sapiens), P18054; purified 12hLO, xylenol orange hydroperoxide absorbance; Potency, µM (doses to about 108 µM), inactives show top-dose activity change, negative = inhibition, hits mostly inhibitors; actives 1.1% (n = 580,000); also: potency is read from the fitted curve at half-maximal effect
Target sequence (P18054 whole entry, looked up): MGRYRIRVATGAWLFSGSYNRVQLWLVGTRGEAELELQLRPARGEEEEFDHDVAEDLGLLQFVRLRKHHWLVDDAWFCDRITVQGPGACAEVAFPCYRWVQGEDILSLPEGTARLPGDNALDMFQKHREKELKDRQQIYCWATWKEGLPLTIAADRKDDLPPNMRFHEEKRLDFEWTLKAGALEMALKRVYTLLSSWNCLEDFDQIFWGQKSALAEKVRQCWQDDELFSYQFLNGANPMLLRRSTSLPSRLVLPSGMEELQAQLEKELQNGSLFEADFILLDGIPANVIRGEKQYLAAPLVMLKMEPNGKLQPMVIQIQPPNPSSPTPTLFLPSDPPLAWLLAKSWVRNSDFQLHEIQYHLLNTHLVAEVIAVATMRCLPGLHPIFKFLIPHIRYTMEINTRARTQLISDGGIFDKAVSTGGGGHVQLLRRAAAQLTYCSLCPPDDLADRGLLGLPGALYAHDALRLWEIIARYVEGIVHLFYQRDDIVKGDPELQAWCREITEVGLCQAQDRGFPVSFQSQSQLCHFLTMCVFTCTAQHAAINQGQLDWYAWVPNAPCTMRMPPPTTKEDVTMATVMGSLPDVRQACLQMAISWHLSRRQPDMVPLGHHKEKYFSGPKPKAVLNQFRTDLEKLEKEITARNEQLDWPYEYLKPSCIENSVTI
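Purified human 12hLO (150 nM final) in 25 mM Hepes, 0.01% Triton X-100, pH 7.0 was preincubated 15 min at room temperature with compound. Then 40 uM arachidonic acid was added, 30 min. Hydroperoxide was read by Fe-XO absorbance ratio 573/405 nm.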
TDP1 cell noCPT: qHTS for Inhibitors of human tyrosyl-DNA phosphodiesterase 1 (TDP1): qHTS in cells in absence of CPT. DT40 Tdp1-/- hTDP1 cells, no CPT, ATP luminescence, 48 h. Potency, µM (top dose mostly 46.2 µM), for inactives: at the highest dose activity change, negative = growth inhibition, hits mostly inhibitors. actives 15% (n = 420,000). AID 686978, 2013; also: potency is read from the fitted curve at half-maximal effect; nearly all actives have a fitted effect of over 55% in size
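Cells were dispensed at 400 per well, compounds added by pin tool, plates incubated ≥48 hr at 37 °C, then CellTiter-Glo added for 30 min at room temperature before luminescence reading. Line: DT40 Tdp1-/- complemented with hTDP1; camptothecin omitted.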
TDP1 cell CPT: qHTS for Inhibitors of human tyrosyl-DNA phosphodiesterase 1 (TDP1): qHTS in cells in presence of CPT; AID 686979, 2013; actives 12% (n = 420,000); chicken DT40 Tdp1-/-;hTDP1 cells + 20 nM CPT, ATP luminescence, 48 h; Potency, µM (titrated, usually from 46.2 µM), without a hit: at the highest dose activity change, negative = growth inhibition, most hits filed as inhibitors; also: potency is read from the fitted curve at half-maximal effect; nearly all actives have a fitted effect of over 55% in size
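Chicken DT40 Tdp1-/- cells complemented with human TDP1, 400 cells/well, exposed to compounds plus 20 nM camptothecin for at least 48 h at 37 C; viability read as ATP content by CellTiter-Glo luminescence.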
IL-1B inflam inh: qHTS for Inhibitors of Inflammasome Signaling: IL-1-beta AlphaLISA Primary Screen; actives 4.7% (n = 360,000); AID 743279, 2014; THP-1 LPS/ATP IL-1B secretion, AlphaLISA, 16 h; stronger effect = lower value; activity change, % at 57.5 µM; in the data active = activity change below about -50%; inconclusive = mostly about -30% to -49%
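Secreted IL-1B measured by AlphaLISA bead assay after 16 h compound exposure of THP-1 cells; compounds (final up to 57.5 uM) added 1 h before LPS (250 ng/mL) and ATP (1.25 mM) stimulation; lower signal means less secretion.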
HT1080 IDH1KD tx: qHTS for induction of synthetic lethality in tumor cells producing 2HG: qHTS for the HT-1080-IDH1KD cell line; HT-1080 IDH1 knockdown viability, ATP luminescence, 48 h; AID 686971, 2013; actives 2% (n = 360,000); Potency, µM (highest dose often 46.1 µM), without a hit: at the highest dose activity, negative = toxicity, hits mostly cytotoxic;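 also: potency is read from the fitted curve at half-maximal effect; 0% = DMSO wells and -100% = cell-free medium wells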
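Viability of IDH1-knockdown HT-1080 fibrosarcoma cells was assessed by CellTiter-Glo after 48 h at 37 °C with titrated compound; concentration-effect curves were classified by fit quality and response size.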
Numbers without * were called inactive; ? = inconclusive; / = not tested or not shown; [ ] = remark or other dose. Unless noted, calls follow the shape of the dose curve; as a rule, active = well fitted curve in the direction sought with a large enough effect; inconclusive = small, poorly fitted or top-dose-only effect, or another doubt; inactive = no such curve, though single readings can be large; an effect the other way counts as inactive or inconclusive. Unless noted, % is scaled to controls: 0 for no effect and ±100 for the full control effect.

SMILES	HT1080-NT tox	12-LOX inh	TDP1 cell noCPT	TDP1 cell CPT	IL-1B inflam inh	HT1080 IDH1KD tx
O=S(=O)(c1ccccc1)N1CCN(c2ncnc3sc(-c4ccccc4)cc23)CC1	-8%	1%	12µM*	21µM*	-21	-4%
CCN(CC)CCSc1nnc2c3cc(C)ccc3n(Cc3ccccc3)c2n1	16µM*	0%	21µM*	?	-67*	23µM*
Cc1ccc(C(=O)N2CCN(c3ncnc4c3cnn4-c3ccccc3)CC2)cc1	/	0%	/	/	/	/
CCOC(=O)c1cnc(-n2nc(C)cc2C)nc1Nc1ccc(C)cc1	7%	-1%	5.2µM*	4.6µM*	0	2%
CC(COc1ccccc1)N1CCC(CO)(CCc2ccccc2)CC1 (centres undefined)	16µM*	-27%	?	?	-67*	?
COCOCCn1cc(CN2CCS(=O)(=O)N(Cc3ccc(-c4ccc(OC)c(OC)c4)cc3)C(CC(C)C)C2=O)nn1 (centres undefined)	-17%	?	18µM*	21µM*	-10	-12%
O=C(Nc1ccccc1)N1CCCC(Cn2c(C3CC3)nc3cccnc32)C1 (centres undefined)	/	49%	/	/	/	/
COc1ccc(-c2ocnc2C(=O)Nc2cccc(Cl)c2)cc1OC	/	-2%	/	/	/	/
COc1ccc(C[C@H]2CN3C(=NC[C@H]3C)N2CCNC(=O)c2ccc(C)c(Br)c2)cc1	-28%	-25%	5.8µM*	6.5µM*	?	?
CCN1CCN(c2ccc(S(=O)(=O)N3CCOCC3)cc2NC(=O)/C=C/c2ccc(OC)cc2OC)CC1	2%	?	?	26µM*	-21	-11%
COc1ccc(C(=O)Nc2cccc(S(=O)(=O)NC3=NCCCCC3)c2)cc1	-1%[9.24 µM]	5%	-27%	-28%	21	-2%
CC(C)C1Oc2ccccc2N(CC(=O)N(C)C2CCCCC2)C1=O (centres undefined)	-5%	-5%	?	?	-74*	-1%
Cc1cc(NC(=O)CN(C)CC(=O)Nc2ccc(Cl)c(C(F)(F)F)c2)no1	-28%	3%	16µM*	15µM*	-12	-8%
CC(=O)Nc1ccc(C23CC4CC(CC(C4)C2)C3)cc1	-3%	-26%	?	-1%	11	4%
Cc1scc(CN2CCN(c3ccccc3F)CC2)c1C	/	?	?	-27%	/	/
CCCCOCCCN1CC(=O)N2[C@@H](Cc3c([nH]c4ccccc34)C2(C)C)C1=O	-8%	0%	18µM*	?	-17	3%
COC(=O)C1=C(C)N(Cc2ccccc2)C(=NCc2ccccc2)N[C@H]1c1cccc(C(F)(F)F)c1	?	/	5.8µM*	5.8µM*	?	?
Cc1ccccc1CCNC(=O)CCn1nc(C)c2c(C)n(-c3ccccc3)nc2c1=O	3%	4%	-2%	?	-23	4%
O=C(NCc1cccc(Cl)c1)c1ccc(-c2ccc(F)c(F)c2)c2ccoc12	-14%	8%	?	?	0	-20%
COc1ccc(-c2nc(NCCN3CCCCC3C)c3ccccc3n2)cc1 (centres undefined)	/	-3%	/	/	/	/
COc1cccc(-n2c(=O)[nH]cc(C(=O)Nc3ccc4c(c3)OCCO4)c2=O)c1	1%	-14%	-20%	4.1µM*	23	-2%
O=C(NCCC1CCCCN1S(=O)(=O)c1cccs1)C(=O)Nc1ccc(F)cc1 (centres undefined)	-12%	-14%	?	?	-63*	?
COc1cc(C(=O)O/N=C2/C=C(C)C(=O)C=C2C)cc(OC)c1OC	6%	-5%	2.1µM*	8.2µM*	18	21%
C/C(=N/OC(=O)c1ccc(-c2cc(Cl)ccc2Cl)o1)c1ccccc1	/	-4%	/	/	/	/
O=C(NC1CC1)c1cccc(NC(=O)C2CCC2)c1	1%	-3%	4%	6%	7	14%
SMILES	HT1080-NT tox	12-LOX inh	TDP1 cell noCPT	TDP1 cell CPT	IL-1B inflam inh	HT1080 IDH1KD tx
CC(=O)Nc1nc(-c2ccc3c(c2)CC(C)N3C(=O)C2CC2)c(C)s1 (centres undefined)	?	3%	2.1µM*	1.2µM*	-12	-26%
CCCCN(C)C(=O)CCC1CCN(c2cc(NC3CC3)ncn2)CC1	/	45%	/	/	/	/
C[C@H]1[C@@H]2[C@@H](O)C([C@H](C)C(=O)N3CCCC3)CC[C@@]2(C)CC[C@@H]1NC(=O)c1ccccc1 (some centres undefined)	/	2%[176 µM]	/	/	/	/
COc1nc(-c2ccc(OC)c3ncccc23)ncc1F	/	-5%	/	/	/	/
CC(C)(C)OC(=O)N1CC(NCc2ccc(-c3ccc(OC(F)(F)F)cc3)cc2)C1	/	8%[6.33 µM]	/	/	/	/
CN(C)S(=O)(=O)c1ccc(Cl)c(NC(=O)CN2CCN(c3ccccn3)CC2)c1	14%	8%	23µM*	?	28	18%
COC(=O)[C@]12CCCCC=C1N(Cc1cccc3ccccc13)C(=O)[C@H](CC(=O)NCCCCc1ccccc1)C2	?	62%	16µM*	?	-64*	-29%
CC(C)CC(=O)N/C(N)=N/c1nc2ccccc2o1	-16%	244%	29µM*	?	37	0%
O=C(CSc1nnc(-c2ccc(Cl)cc2)n1CC1CCCO1)Nc1ccc2c(c1)OCCO2 (centres undefined)	/	-22%	/	/	/	/
O=C(NCc1ccc(OC(F)F)cc1)c1ccc(-n2cnnn2)cc1	/	12%	/	/	/	/
CN(CCC#N)c1ccc(/C=C/c2ccnc3ccccc23)cc1	/	/	2µM*	0.79µM*	/	/
CCOC(=O)c1ccc(N2C(=O)c3n[nH]c(-c4ccco4)c3C2c2ccc(C)cc2)cc1 (centres undefined)	/	?	10µM*	26µM*	/	/
COc1ccc(-c2cc(C(F)(F)F)nc(SCC(=O)N3CCOCC3)n2)cc1OC	5%	-2%	?	-18%	?	3%
Cc1ccnc(SCCCn2c(Br)nc3c2c(=O)[nH]c(=O)n3C)n1	/	13%	/	/	/	/
CN(C)c1ccc(C=Nc2cncc3ccccc23)cc1	/	/	-25%	13%	/	/
O=C(NC1CCCCCCC1)C1CCCN(C2CCN(Cc3ccncc3)CC2)C1 (centres undefined)	/	44%	/	/	/	/
Cc1ccc(/C([O-])=C(/C(=S)Nc2ccc(SC(F)F)cc2)[n+]2ccccc2)cc1[N+](=O)[O-]	0%	?	12µM*	?	0	3%
COc1ccc2nc(C)c(C(=O)NCCCC(N)=O)cc2c1	/	6%	/	/	/	/
Cc1ccc(C(=O)OCC(=O)c2cc(C)n(Cc3ccco3)c2C)s1	/	-46%	/	/	/	/
Cn1c(=O)c2c(nc(N3CCN(C(=O)c4ccccc4)CC3)n2Cc2ccccc2)n(C)c1=O	/	0%	/	/	/	/
CCc1ccc(C(=O)Cn2ccsc2=N)cc1	-13%	?	-15%	-13%	8	-4%
O=C(NCCNc1ccncc1)Nc1ccccc1	/	-28%	/	/	/	/
O=C(NCCc1nc2ccccc2n1Cc1ccc(Cl)cc1)c1ccccc1	/	1%	?	?	/	/

Assay outcomes as filed in PubChem.
